Results published in article PMC4336329 (PLoS ONE, 2015).
Among all 310,000 compounds or so, about 14,000 (4.5%) showed an effect of 50% or more. The effect is printed as a negative number. Only a selection was taken, and strong results are over-represented in it overall.
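Also: peak tail current of the secondary pulse compared with the same well before compound.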

The compounds below were run against human ether-à-go-go-related gene (hERG) potassium channel (human, UniProt Q12809) (assay: primary screen, population patch clamp on CHO cells stably expressing hERG; higher = less effect of the substance).
human ether-à-go-go-related gene (hERG) potassium channel, sequence (Q12809 whole entry, looked up): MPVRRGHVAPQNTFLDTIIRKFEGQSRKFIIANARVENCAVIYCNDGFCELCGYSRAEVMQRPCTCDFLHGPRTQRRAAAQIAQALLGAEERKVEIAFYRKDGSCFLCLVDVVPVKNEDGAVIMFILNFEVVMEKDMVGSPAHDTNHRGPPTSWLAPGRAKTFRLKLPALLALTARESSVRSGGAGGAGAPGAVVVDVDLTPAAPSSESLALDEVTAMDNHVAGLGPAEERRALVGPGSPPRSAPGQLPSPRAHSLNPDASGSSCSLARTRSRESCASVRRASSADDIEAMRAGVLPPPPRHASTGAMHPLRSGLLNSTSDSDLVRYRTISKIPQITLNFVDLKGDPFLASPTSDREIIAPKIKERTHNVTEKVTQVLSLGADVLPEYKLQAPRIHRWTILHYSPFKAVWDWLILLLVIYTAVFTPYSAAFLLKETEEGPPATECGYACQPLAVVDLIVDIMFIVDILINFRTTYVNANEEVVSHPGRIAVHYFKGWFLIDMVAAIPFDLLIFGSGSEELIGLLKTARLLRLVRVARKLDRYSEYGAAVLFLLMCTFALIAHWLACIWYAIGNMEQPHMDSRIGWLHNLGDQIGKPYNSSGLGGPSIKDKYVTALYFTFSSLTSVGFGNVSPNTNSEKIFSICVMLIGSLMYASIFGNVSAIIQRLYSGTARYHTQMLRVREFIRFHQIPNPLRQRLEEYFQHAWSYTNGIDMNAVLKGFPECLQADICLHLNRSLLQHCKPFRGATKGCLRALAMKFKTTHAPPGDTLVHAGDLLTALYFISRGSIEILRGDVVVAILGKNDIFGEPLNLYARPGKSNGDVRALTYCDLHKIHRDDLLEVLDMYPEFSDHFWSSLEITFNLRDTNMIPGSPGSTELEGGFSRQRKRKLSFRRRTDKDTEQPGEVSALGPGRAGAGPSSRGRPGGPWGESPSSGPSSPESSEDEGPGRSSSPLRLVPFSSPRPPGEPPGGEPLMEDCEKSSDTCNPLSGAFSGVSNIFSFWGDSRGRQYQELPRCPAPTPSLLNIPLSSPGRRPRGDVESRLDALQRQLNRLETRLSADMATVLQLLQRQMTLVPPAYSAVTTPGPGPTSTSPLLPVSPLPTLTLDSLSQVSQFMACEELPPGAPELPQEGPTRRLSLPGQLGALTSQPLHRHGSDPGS
For `CCOC(=O)C1(Cc2ccccc2)CCN(Cc2ccc3c(c2)OCCO3)CC1`, the “hERG current change (%, negative = inhibition) at 10uM” value was -33.1%. In the case of `Cc1ccc(S(=O)(=O)NNC(=O)c2csnn2)cc1`, the “hERG current change (%, negative = inhibition) at 10uM” value is reported as 1.7%. In the case of `CC(C)c1ccc(NC(=O)c2cccc(NC3=NC4CS(=O)(=O)CC4S3)c2)cc1` (stereo not drawn), the “hERG current change (%, negative = inhibition) at 10uM” value is reported as -11.1%. For `O=C(Nc1ccc(N2CCCC2)cc1)c1ccc2ccccc2c1`, the “hERG current change (%, negative = inhibition) at 10uM” value was 0.743%. For `CCCc1cc(C(=O)NNC(=S)NCC)c2ccccc2n1`, the “hERG current change (%, negative = inhibition) at 10uM” value was 18.1%. In the case of `CCOc1ccc(CCNC(=O)C2CCN(S(=O)(=O)N3CC(C)CC(C)C3)CC2)cc1OCC` (stereo not drawn), the “hERG current change (%, negative = inhibition) at 10uM” value is reported as 20.7%. With `Cc1cccc(C)c1-n1ncc(C(=O)NC2CCCC2)c1C1CCNCC1` the “hERG current change (%, negative = inhibition) at 10uM” value was 18.9%. With `CC(=O)N1CCN(C(=O)c2ccc(Cl)c(NC(=O)c3cccs3)c2)CC1` the “hERG current change (%, negative = inhibition) at 10uM” value was -15.3%. `COc1ccccc1NC=C1C(=O)OC(C)(C)OC1=O` was tested, and the “hERG current change (%, negative = inhibition) at 10uM” value was -24%. `CC(C(=O)O)n1cc(Cl)cn1` (stereo not drawn) was tested, and the “hERG current change (%, negative = inhibition) at 10uM” value was 8.82%. `O=[N+]([O-])c1ccc(N2CCN(CC3CCCCC3)CC2)cc1` was tested, and the “hERG current change (%, negative = inhibition) at 10uM” value was -63%. In the case of `O=C(CN1CCCCC1)NCC(=O)Nc1ccc(Br)cc1C(=O)c1ccccc1`, the “hERG current change (%, negative = inhibition) at 10uM” value is reported as -79.1%. For `CN1CCN(CCCCOc2ccccc2-c2ccccc2)CC1.O=C(O)C(=O)O`, the “hERG current change (%, negative = inhibition) at 10uM” value was -38.2%. For `CC12CN3CC(C)(CN(C1)C31CCOCC1)C2=O`, the “hERG current change (%, negative = inhibition) at 10uM” value was 11.4%. In the case of `Oc1ccc(C[C@H]2CNCCN2CCc2cccc3ccccc23)cc1`, the “hERG current change (%, negative = inhibition) at 10uM” value is reported as -17.7%. With `CC1=NN(c2ccccc2)C(=O)/C1=C/c1c(O)n(-c2ccc(F)cc2)[nH]c1=O` the “hERG current change (%, negative = inhibition) at 10uM” value was 46%. In the case of `Cc1cccc(/C=N/NC(=O)Cc2ccc(Cl)cc2)c1O`, the “hERG current change (%, negative = inhibition) at 10uM” value is reported as 18.6%. `Cc1ccc(N(CC(=O)NC2CCCCC2)C(=O)CCC(=O)Nc2nccs2)cc1` was tested, and the “hERG current change (%, negative = inhibition) at 10uM” value was -4.93%. In the case of `c1ccc(Cn2c(-c3ccco3)nc3nc4ccccc4nc32)cc1`, the “hERG current change (%, negative = inhibition) at 10uM” value is reported as 6.13%. `CCc1cccc(C)c1NC(=O)CSc1nc(-c2ccccc2F)nc2nc[nH]c12` was tested, and the “hERG current change (%, negative = inhibition) at 10uM” value was 3.31%. With `CN(C)CCCN(C(=O)c1ccc(S(=O)(=O)N2CCc3ccccc32)cc1)c1nc2ccc(Cl)cc2s1.Cl` the “hERG current change (%, negative = inhibition) at 10uM” value was 10.5%. With `CC1(C)CC2(CCO1)OC(=O)CC2C(=O)Nc1cccc2ccccc12` (stereo not drawn) the “hERG current change (%, negative = inhibition) at 10uM” value was 12%. With `C/C(=N\NC(=O)Cc1ccccc1)c1cccs1` the “hERG current change (%, negative = inhibition) at 10uM” value was -4.86%. For `Cc1ccc(S(=O)(=O)N(C)C)cc1NC(=O)CSc1ncn[nH]1`, the “hERG current change (%, negative = inhibition) at 10uM” value was 3.1%. In the case of `CCCCN(C)Cc1c(C)[nH]c2ccc(OCC)cc2c1=O`, the “hERG current change (%, negative = inhibition) at 10uM” value is reported as -39.9%. With `COc1ccc(NC(=O)CSCC(=O)N=c2sccn2C)cc1` the “hERG current change (%, negative = inhibition) at 10uM” value was 11%. With `OC(C#CCN1CCCC1)c1ccccc1` (stereo not drawn) the “hERG current change (%, negative = inhibition) at 10uM” value was -2.28%. With `Cl.OC(COc1c(F)cc(Br)cc1F)CN1CCN(c2ccc(F)cc2)CC1` (stereo not drawn) the “hERG current change (%, negative = inhibition) at 10uM” value was -25.7%. `O=C(C[n+]1cc(-c2ccccc2)n2c1CCC2)c1cccs1.[Br-]` was tested, and the “hERG current change (%, negative = inhibition) at 10uM” value was -3.31%. With `OC(CN1CCC(Cc2ccccc2)CC1)c1ccccc1` (stereo not drawn) the “hERG current change (%, negative = inhibition) at 10uM” value was -52.9%. For `O=C(CN1CCOCC1)Nc1ccccc1Sc1ccccc1`, the “hERG current change (%, negative = inhibition) at 10uM” value was -31.3%. For `COc1ccc(N2CCN(c3nc(-c4cccs4)nc4ccccc34)CC2)cc1`, the “hERG current change (%, negative = inhibition) at 10uM” value was 14.4%. In the case of `O=C(NCc1csc2ccccc12)Nc1cc(Cl)cc(Cl)c1`, the “hERG current change (%, negative = inhibition) at 10uM” value is reported as 13.6%. In the case of `CCN1CCN(C(=O)/C=C/c2ccc(OC)cc2)CC1`, the “hERG current change (%, negative = inhibition) at 10uM” value is reported as -19.1%. In the case of `Cn1c(Cc2cccs2)nnc1SCC(=O)Nc1ccccc1F`, the “hERG current change (%, negative = inhibition) at 10uM” value is reported as 1.93%. With `COc1ccc(C(=O)N2CCN(C3CCC(c4ccccc4)CC3)CC2)cc1OC` (stereo not drawn) the “hERG current change (%, negative = inhibition) at 10uM” value was -69.9%. With `Nc1c(C(=O)NCC2CCCO2)c2nc3ccccc3nc2n1-c1ccccc1` (stereo not drawn) the “hERG current change (%, negative = inhibition) at 10uM” value was 2.35%. In the case of `O=C1CCCC(O)=C1N=Nc1cccc(S(=O)(=O)N2CCOCC2)c1`, the “hERG current change (%, negative = inhibition) at 10uM” value is reported as -1.24%. With `CCN(CC)CCSc1nnc2c3ccccc3n(Cc3ccccc3)c2n1` the “hERG current change (%, negative = inhibition) at 10uM” value was -75.4%. In the case of `CC(C)C(=O)Nc1nnc(SCC(=O)NC2CC2)s1`, the “hERG current change (%, negative = inhibition) at 10uM” value is reported as 12.8%. In the case of `COC(=O)COc1ccc2c(-c3cccc([N+](=O)[O-])c3)cc(=O)oc2c1`, the “hERG current change (%, negative = inhibition) at 10uM” value is reported as -31.8%. For `COc1ccccc1Nc1nc(-c2ccccc2)nc2ccccc12`, the “hERG current change (%, negative = inhibition) at 10uM” value was 23.5%. In the case of `CCCCNS(=O)(=O)c1ccc2nc(-c3cccnc3)cc(C(=O)NC(C)C)c2c1`, the “hERG current change (%, negative = inhibition) at 10uM” value is reported as 16.7%. `COC(=O)CSc1ccsc1C(=O)O` was tested, and the “hERG current change (%, negative = inhibition) at 10uM” value was 5.72%. In the case of `CNC(=O)[C@@H]1C[C@H]1[C@@H](NC(=O)OCc1ccccc1)c1ccccc1`, the “hERG current change (%, negative = inhibition) at 10uM” value is reported as -48.3%. With `COc1ccc(CCNC(=O)CCn2c(=O)c3ccccc3n(CC(=O)NCC3CCCO3)c2=O)cc1OC` (stereo not drawn) the “hERG current change (%, negative = inhibition) at 10uM” value was 8.86%. `Cc1ccc(CN2CCC(CNC(=O)Nc3ccccc3F)CC2)cc1` was tested, and the “hERG current change (%, negative = inhibition) at 10uM” value was -69.7%. In the case of `CCCCn1c(NC(=O)c2ccco2)c(C(=O)OCC)c2nc3ccccc3nc21`, the “hERG current change (%, negative = inhibition) at 10uM” value is reported as -42.1%. With `O=C(Nc1ccccc1C(=O)Nc1ccccc1C(=O)O)c1ccccc1` the “hERG current change (%, negative = inhibition) at 10uM” value was 20.5%. `O=C(NC1CCN(Cc2ccccc2)CC1)c1cn(-c2ccccc2)nc1-c1cccnc1` was tested, and the “hERG current change (%, negative = inhibition) at 10uM” value was -68%. With `Cc1ccc(S(=O)(=O)/N=C(/c2ccccc2)N(C)C)c(C)c1` the “hERG current change (%, negative = inhibition) at 10uM” value was 12.7%. For `C(=C\c1ccccn1)/c1ccccn1`, the “hERG current change (%, negative = inhibition) at 10uM” value was 24.4%. For `CC1CCN(CCc2nc3cc(NS(=O)(=O)c4ccc(F)cc4)ccc3n2C)CC1`, the “hERG current change (%, negative = inhibition) at 10uM” value was -70.8%. `NC(=O)C1CCN(C(=O)CN(C2CCCCC2)S(=O)(=O)c2ccc(F)cc2)CC1` was tested, and the “hERG current change (%, negative = inhibition) at 10uM” value was -13.4%. In the case of `CC(C(=O)O)n1nc2ccccc2n1` (stereo not drawn), the “hERG current change (%, negative = inhibition) at 10uM” value is reported as 21.4%. With `N#Cc1cccc(S(=O)(=O)N2CCN(c3ccnc4cc(Cl)ccc34)CC2)c1` the “hERG current change (%, negative = inhibition) at 10uM” value was -70.7%. For `CN1CCN(c2oc(COc3ccc(-c4ccccc4)cc3)nc2C#N)CC1`, the “hERG current change (%, negative = inhibition) at 10uM” value was -19%. `S=C(NCc1ccco1)N1CCN(Cc2ccc(Cl)cc2Cl)CC1` was tested, and the “hERG current change (%, negative = inhibition) at 10uM” value was -36.3%. For `O=C(CCC(=O)N(CC(=O)NC1CCCCC1)c1ccc(F)cc1)Nc1nccs1`, the “hERG current change (%, negative = inhibition) at 10uM” value was -73.7%. `CN(Cc1ccc(OC(F)F)cc1)C(=O)c1ccccc1Sc1ccccc1C#N` was tested, and the “hERG current change (%, negative = inhibition) at 10uM” value was -60.5%.
